Bioassay records (PubChem)
Shown are actives, neighbours in structure and some others; about 1.3% of the full set was active somewhere.
CIT2 TOR yeast: yeast TOR pathway CIT2-GFP modulation; 0.065% of 320,000 active; AID 2029; S. cerevisiae CIT2-GFP strain, flow cytometry, 3 h; 100 means same as DMSO wells; GFP response vs DMSO, % at 10 µM;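 active = GFP response relative to DMSO above a set limit, near the screen mean plus 3 SD, cut at about 150% in these data; inconclusive = Fewer than 70 cells measured for a yeast strain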;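 also: ratio of well median GFP fluorescence to mean of DMSO wells on the plate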
AGP1-GFP MLPCN: yeast TOR pathway AGP1-GFP modulation | S. cerevisiae AGP1-GFP multiplex flow cytometry, 3 h; GFP as percent of DMSO wells | GFP response vs DMSO, % at 10 µM | 0.02% of 320,000 active | AID 2066;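 active = GFP response relative to DMSO above a set limit, near screen average plus 3 SD, cut at about 150% in these data; inconclusive = fewer than 70 cells counted for the yeast strain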;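 also: median GFP channel fluorescence of the gated AGP1 strain per well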
Efflux pump mplx: inhibitors of Candida antifungal efflux pumps expressed in yeast; 0.44% of 330,000 active; AID 485275; S. cerevisiae Candida pump triplex, Nile Red efflux; inhibition, % at 10 µM;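 active = plate passing quality check with inhibition over a set limit, or well fluorescence over plate mean plus 4 SD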;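 also: Nile Red retained in pooled yeast measured as flow cytometry median fluorescence; 0% = buffer negative control and 100% = Enniatin B positive control; higher means more Nile Red kept so more efflux inhibition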
MEP2-GFP yeast: yeast TOR pathway MEP2-GFP modulation | GFP response vs DMSO, % at 10 µM | S. cerevisiae MEP2-GFP strain, flow cytometry GFP, 3 h; 100% = DMSO control level | 0.51% of 330,000 active | AID 2016;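 active = GFP response versus DMSO above a set limit, roughly screen mean plus 3 SD, cut at about 180% in these data; inconclusive = fewer than 70 cells counted for a yeast strain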;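 also: median GFP fluorescence of the barcode-gated MEP2-GFP cells per well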
LAP4 TOR yeast: alters LAP4-GFP fluorescence in TOR pathway yeast screen; S. cerevisiae LAP4-GFP multiplex, flow cytometry GFP, 3 h; median GFP as percent of DMSO wells; GFP response vs DMSO, % at 10 µM; 0.34% of 320,000 active; AID 2023;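 active = GFP response vs DMSO above a set limit, about the screen mean plus 3 SD, cut at about 150% in these data; inconclusive = under 70 cell events counted for the yeast strain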
RPL19A-GFP yeast: modulators of TOR pathway RPL19A-GFP in S. cerevisiae; S. cerevisiae RPL19A-GFP strain, flow cytometry, 3 h; hits give low values; percent response vs DMSO, % at 10 µM; 0.3% of 330,000 active;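 active = percent response vs DMSO below 50%; inconclusive = fewer than 70 events counted for the yeast strain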;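 also: median channel GFP fluorescence of the barcoded RPL19A-GFP strain; ratio of sample median GFP to plate DMSO average so 100% = DMSO; lower means less RPL19A-GFP as with rapamycin TOR inhibition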
Cmpd fluor yeast: flagged as fluorescent in efflux inhibitor counter-screen; S. cerevisiae AD/pABC3, compound fluorescence, flow cytometry; AID 588517; shares compounds with Efflux pump mplx; 4% of 1,700 active; fluorescence ratio to DMSO, % at 10 µM;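 active = fluorescence ratio to DMSO above its plate's cutoff, the plate mean ratio plus 5 SD, cut at about 210% in these data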;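 also: unstained yeast with no Nile Red so the signal is compound autofluorescence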
Mdr1 pump inh: inhibitors of Candida albicans Mdr1 efflux pump; 1% of 1,700 active; AID 588518; inhibition, % at 10 µM; shares compounds with Efflux pump mplx; S. cerevisiae AD/CaMDR1, Nile Red efflux, flow cytometry; in the data active = inhibition above about 26%;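 also: 0% = DMSO vehicle and 100% = reference inhibitor; higher means more Nile Red retained so more efflux inhibition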
Cdr2 pump inh: inhibitors of Candida albicans Cdr2 efflux pump; Nile Red retention ratio vs DMSO, % at 10 µM; 4% of 1,700 active; S. cerevisiae AD/CaCDR2, Nile Red retention, flow cytometry; shares compounds with Efflux pump mplx; in the data active = Nile Red retention ratio vs DMSO above about 190%;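 also: higher ratio means more blocking of Cdr2 efflux of the dye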
Cdr1 pump inh: Candida Cdr1 efflux pump inhibition | shares compounds with Efflux pump mplx | 1% of 1,700 active | S. cerevisiae AD/CaCDR1, Nile Red efflux, flow cytometry | inhibition, % at 10 µM;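 active = inhibition above the screen-wide mean plus twice its standard deviation, cut at about 32% in these data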
Numbers without * were called inactive; ? = inconclusive; nt = not tested or not shown; [ ] = another dose, or the depositor's remark.

SMILES | CIT2 TOR yeast | AGP1-GFP MLPCN | Efflux pump mplx | MEP2-GFP yeast | LAP4 TOR yeast | RPL19A-GFP yeast | Cmpd fluor yeast | Mdr1 pump inh | Cdr2 pump inh | Cdr1 pump inh
O=C(NC(=O)c1ccccc1)Nc1ccc(Cl)cn1 | 94 | 93 | 0.4* | 102 | 94 | 103 | 103 | 0 | 96 | 0
CCC(=O)N1CCC2(CC1)Oc1ccc(Cl)cc1C(=O)C21CC(c2ccc(Cl)cc2)=NO1 (stereo not given) | 82 | 81 | 0 | 90 | 125 | 96 | 107 | 0 | 108 | 0
O=c1[nH]c(CSc2ccccn2)nc2ccccc12 | 101 | 94 | 0 | 104 | 99 | 98 | nt | nt | nt | nt
Cc1cc2nc3ccc(N(C)C)cc3nc2cc1N | 117 | 121 | 1.6* | 113 | 133 | 91 | 132 | 0 | 112 | 0
Cc1cccc(C(=O)NC(=S)Nc2ccc(Cc3ccncc3)cc2)c1 | 81 | 89 | 0.7* | 98 | 116 | 96 | 103 | 0 | 121 | 0
CCn1cc(/C=C/c2cc[n+](C)cc2)c2ccccc21 | 144 | 105 | 5.0* | 159 | 120 | 111 | 726* | 3 | 112 | 3
O=S(=O)(c1ccccc1)N1N=C(c2ccccc2)CC1c1ccco1 (stereo not given) | 109 | 108 | 1 | 94 | 90 | 103 | nt | nt | nt | nt
COC(=O)c1c(NC(=O)CSc2nnc(Cn3nnc4ccccc43)n2C)sc(C)c1C | 102 | 98 | 0 | 104 | 103 | 97 | nt | nt | nt | nt
COc1ccc(-c2nnc3c4ccccc4c(C)nn23)cc1 | 104 | 94 | 0 | 104 | 84 | 93 | nt | nt | nt | nt
Cc1nc(-c2ccc3c(c2)OCCO3)cs1 | 105 | 97 | 0 | 99 | 95 | 100 | nt | nt | nt | nt
CCOc1ccc(NC(=O)N2CCC(n3c(=O)[nH]c4ccccc43)CC2)cc1 | 98 | 95 | 0.8* | 101 | 94 | 102 | 92 | 0 | 100 | 0
O=C(c1cccc(N2CCCC2=O)c1)N1CCN(c2cccc(Cl)c2)CC1 | 103 | 109 | 0 | 113 | 111 | 107 | nt | nt | nt | nt
Cn1c(=O)oc2cc(S(=O)(=O)N3CCCC(C(=O)Nc4nccs4)C3)ccc21 (stereo not given) | 96 | 94 | 0 | 91 | 94 | 94 | nt | nt | nt | nt
CCOC(=O)c1c(C)c(C)n(Cc2cccc(OC)c2OC)c1C | 96 | 93 | 14* | 98 | 90 | 100 | 97 | 0 | 87 | 0
CCSc1cc(N2CCCC2)nc(-c2ccccc2Cl)n1 | 100 | 100 | 0 | 104 | 102 | 102 | 106 | 0 | 96 | 0
O=C(c1ccoc1)N1CCC2(CC1)Oc1ccc(F)cc1C(=O)C21CC(c2ccc(Cl)cc2)=NO1 (stereo not given) | 90 | 101 | 5.5* | 103 | 97 | 98 | 107 | 7 | 110 | 53*
Cc1nnc(NC(=O)c2cc3n(n2)C(C(F)(F)F)CC(C2CC2)N3)s1 (stereo not given) | 96 | 92 | 0 | 100 | 95 | 98 | nt | nt | nt | nt
CCn1ncc(/C=N\NC(=O)c2ccc3c(c2)c(C)c(C)n3Cc2ccccc2)c1C | ? | ? | 0 | ? | ? | ? | nt | nt | nt | nt
O=C(NCCCN1CCCC1=O)c1cncc(Br)c1 | 86 | 84 | 0 | 94 | 88 | 84 | nt | nt | nt | nt
Cc1ccc(CC2CC(=O)N(Cc3ccco3)C2=O)cc1 (stereo not given) | 65 | 93 | 1.2* | 92 | 191* | 96 | 108 | 0 | 110 | 0
COc1ccccc1NC(=O)NCc1nc(-c2ccc(C(F)(F)F)cc2)no1 | 100 | 101 | 0 | 98 | 100 | 100 | nt | nt | nt | nt
Cc1ccccc1C(=O)NNC(=S)NC(=O)COc1ccccc1 | 90 | 92 | 0 | 102 | 146 | 106 | nt | nt | nt | nt
Cc1c(/C=N/O)c2ccccn2c1C(=O)c1ccc(F)cc1 | 66 | 42 | 1.7* | 134 | 111 | 92 | 96 | 0 | 96 | 0
CC1Oc2ccccc2N(CC(=O)c2ccccc2)C1=O (stereo not given) | 99 | 105 | -1 | 101 | 101 | 103 | nt | nt | nt | nt
Cc1ccccc1OCc1nc2c3c(ncn2n1)-c1ccccc1CC31CCCC1 | 107 | 101 | 34* | 102 | 95 | 103 | 89 | 0 | 102 | 0
SMILES | CIT2 TOR yeast | AGP1-GFP MLPCN | Efflux pump mplx | MEP2-GFP yeast | LAP4 TOR yeast | RPL19A-GFP yeast | Cmpd fluor yeast | Mdr1 pump inh | Cdr2 pump inh | Cdr1 pump inh
CCCCn1c(N)c(N(CC(C)C)C(=O)C2CCN(S(=O)(=O)c3ccc(F)cc3)CC2)c(=O)[nH]c1=O | 84 | 85 | 4 | 100 | 84 | 101 | nt | nt | nt | nt
CN(C)N1C(N)=C(C#N)C(c2cccc(Cl)c2)C2=C1CCCC2=O (stereo not given) | 102 | 101 | 0 | 109 | 98 | 111 | nt | nt | nt | nt
Cc1ccc(C2=NN(CC(=O)NCc3ccccn3)C(=O)CC2)cc1 | 108 | 102 | 7.6* | 97 | 90 | 103 | 92 | 0 | 91 | 0
CC(Oc1ccccc1F)C(=O)NNC(=O)CC(C)c1ccccc1 (stereo not given) | 89 | 102 | 0 | 92 | 102 | 94 | nt | nt | nt | nt
C[C@H]1O[C@@H](O[C@H]2CC[C@@]3(C)C(CC[C@]4(C)C3C=CC3=C5CC(C)(C)CC[C@]5(CO)[C@H](O)C[C@]34C)[C@]2(C)CO)[C@H](O)[C@@H](O[C@@H]2O[C@H](CO)[C@@H](O)[C@H](O)[C@H]2O)[C@H]1O (stereo not given in full) | 89 | 100 | 1.7* | 98 | 104 | 95 | 109 | 0 | 112 | 0
COc1cc2c(cc1C1C(C#N)=C(N)OC3=C1C(=O)CC(C)(C)C3)OCO2 (stereo not given) | 105 | 105 | 0 | 110 | 100 | 108 | nt | nt | nt | nt
Cc1cccc(NC(=O)COC(=O)C2C3CC4OC(=O)C2C4C3)c1C (stereo not given) | 103 | 100 | 0 | 93 | 100 | 99 | nt | nt | nt | nt
CCOc1ccccc1NC(=O)COC(=O)C1CCC(=O)N1 (stereo not given) | 104 | 100 | 0 | 107 | 93 | 98 | nt | nt | nt | nt
CC(C)(C)CN1C(N)=NC[C@@H]1Cc1ccc(O)cc1 | 95 | 90 | 0 | 93 | 129 | 98 | 104 | 0 | 112 | 0
O=C(c1ccoc1)N1CCC2(CC1)Oc1ccc(Cl)cc1C(=O)C21CC(c2ccc(Cl)cc2)=NO1 (stereo not given) | 67 | 77 | 0 | 86 | 109 | 94 | 103 | 0 | 94 | 0
O=C(NC(=S)Nc1ccc2nc[nH]c2c1)c1ccccc1 | 168*[may fluoresce green] | 120 | 0 | 114 | 108 | 95 | 105 | 0 | 101 | 0
